Hits are enriched below; roughly 2.8% of the tested compounds scored in any of these assays.
D3 ag – activates the human D3 dopamine receptor | actives 0.58% (n = 410,000) | P35462 | AID 652048 | max activation, % | D3R DiscoveRx beta-arrestin cells, luminescence, 90 min; in the data active = max activation above about 30%; also: 0% is about no effect
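Agonist-mode cell screen: cells plated at 1500/well and incubated overnight at 37 °C, then exposed to library compounds for 90 min at 37 °C. Detection reagent was added for 30–60 min at room temperature, and luminescence was read.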
LDHA block – inhibitors of human lactate dehydrogenase A; P00338; purified LDHA, NADH/diaphorase-resazurin fluorescence; active compounds read low; activity change, % (values are at about 110 or 230 µM); actives 0.15% (n = 480,000); in the data active = activity change below about -30%; inconclusive = mostly about -25% to -30%;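 also: plate controls were DMSO wells for no effect and wells without enzyme for full effect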
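Human LDH5 (2 nM) was incubated with 0.06 mM NADH and 0.2 mM pyruvate for 5 min at room temperature in Tris pH 7.4. Remaining NADH was coupled through diaphorase/resazurin, and resorufin fluorescence was read at 0 and 20 min.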
RGS4 inhibitor – human RGS4 inhibition | AID 504845 | actives 0.039% (n = 390,000) | Transcreener GDP fluorescence polarization, RGS4-accelerated GTP hydrolysis | Potency, µM (series often up to 114 µM), for the others: at the top dose activity change, negative = inhibition, hits mostly inhibitors; active = well fitted inhibition curve with a large enough effect; inconclusive = small, poorly fitted or top-dose-only effect; inactive = no such curve, though single readings can be large or run the other way; also: potency is read from the fitted curve at half-maximal effect; % is scaled to controls: 0 for no effect and ±100 for the full control effect; nearly all actives have a fitted effect of over 75% in size
Target sequence (P49798 whole entry, looked up): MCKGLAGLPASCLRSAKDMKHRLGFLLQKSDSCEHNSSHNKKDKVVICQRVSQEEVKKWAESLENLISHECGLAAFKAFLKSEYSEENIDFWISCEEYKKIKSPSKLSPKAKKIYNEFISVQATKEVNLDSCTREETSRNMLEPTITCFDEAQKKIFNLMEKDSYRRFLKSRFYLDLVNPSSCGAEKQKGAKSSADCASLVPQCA
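MLSMR compounds (23 nl, pin-transferred) preincubated 10 min at room temperature with a 500nM (2x) first reagent, then RGS4 at 900nM (2x) plus Transcreener GDP mix added; fluorescence polarization (620/688 nm) read before and after 90 min at 30 °C.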
PI4K2A inh – PI4K2A (human) kinase inhibition; Q9BTU6; purified PI4K2A, ADP-Glo luminescence, 1 h; active compounds read low; activity change, negative = inhibition, % at 76.9 µM; actives 0.13% (n = 420,000); AID 1346378; in the data active = activity change below about -50%; inconclusive = mostly about -30% to -49%;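 also: -100% = wells without enzyme as full effect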
Target sequence (Q9BTU6 whole entry, looked up): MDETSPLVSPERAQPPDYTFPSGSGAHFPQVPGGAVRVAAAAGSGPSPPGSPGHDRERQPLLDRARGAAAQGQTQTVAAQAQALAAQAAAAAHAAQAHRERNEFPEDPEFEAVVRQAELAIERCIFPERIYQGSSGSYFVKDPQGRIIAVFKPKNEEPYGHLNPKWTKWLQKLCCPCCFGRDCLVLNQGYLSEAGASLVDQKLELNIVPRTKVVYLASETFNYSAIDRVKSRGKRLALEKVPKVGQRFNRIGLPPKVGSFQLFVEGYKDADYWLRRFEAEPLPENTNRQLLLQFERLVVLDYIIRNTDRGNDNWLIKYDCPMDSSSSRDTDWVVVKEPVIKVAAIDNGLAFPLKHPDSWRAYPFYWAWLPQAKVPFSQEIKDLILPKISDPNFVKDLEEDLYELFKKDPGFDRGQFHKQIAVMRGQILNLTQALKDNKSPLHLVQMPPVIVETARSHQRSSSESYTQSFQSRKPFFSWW
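ADP-Glo luminescence measured ADP generated by PI4K2A enzyme (4 ug/mL before mixing) with 1.2 mM PI substrate (pre-mix) and 300 microM ATP (pre-mix). Tris pH7.5 buffer with MgCl2, Triton X-100; 1 h reaction at ambient temperature.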
D3 antag – blocks the human D3 dopamine receptor; P35462; actives 2.5% (n = 360,000); D3R cells, DiscoveRx beta-arrestin luminescence, antagonist mode; active compounds read low; max response, negative = inhibition, %; in the data active = max response below about -50%; inconclusive = no clear call, values can overlap the other calls; also: % is scaled to controls: 0 for no effect and ±100 for the full control effect
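Cells expressing the human receptor were seeded at 1500 cells/well, incubated overnight at 37 degrees C in 5% CO2, then exposed to library compounds with dopamine controls for 90 minutes at 37 degrees C before luminescent detection.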
pAkt inh – inhibitors of Akt phosphorylation | Neuro2A IGF-stimulated pAkt S473 HTRF, 20 min; active compounds read low | activity change, % for hits at 50 µM | actives 0.32% (n = 360,000) | AID 651550; in the data active = activity change below about -80%; inconclusive = mostly about -51% to -80%; also: % is scaled to controls: 0 for no effect and ±100 for the full control effect
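Single-point screen (50 µM final compound) in Neuro2A cells stimulated 20 min with 6 nM IGF at 37 deg C. After lysis, Ser473-phosphorylated Akt read by HTRF (ex 330 nm, em 615/665 nm) as the 665/615 ratio.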
* marks the source's active call; other numbers are inactive results.

What do the screens show for `COc1ccccc1C(NC(C)=O)c1cc(Cl)c2cccnc2c1O` (stereo not drawn)?
D3 ag: 3; LDHA block: 19; RGS4 inhibitor: 3%; PI4K2A inh: 4; D3 antag: -54*; pAkt inh: inactive

What do the screens show for `O=C1N[C@H](Cc2ccccc2)CO1`?
D3 ag: -15; LDHA block: -3; RGS4 inhibitor: -6%; PI4K2A inh: -3; D3 antag: inconclusive; pAkt inh: inactive

What do the screens show for `N#CC1(Br)C(=N)c2ccccc2CC12CCCCC2` (stereo not drawn)?
LDHA block: 51

How did COc1ccc(C(NC(=O)c2nc(-c3ccccc3)oc2C)c2ccccc2)cc1 (stereo not drawn) do in these assays?
LDHA block: 9

What do the screens show for `Cc1csc2ncnc(N3CCN(C(=S)Nc4ccc(F)cc4F)CC3)c12`?
D3 ag: 41*; LDHA block: -6; RGS4 inhibitor: -7%; PI4K2A inh: 0; D3 antag: 19; pAkt inh: inactive

How did Cc1ccccc1C(=O)c1cccn1CC(=O)NCCCN1CCc2ccccc2C1 do in these assays?
D3 ag: -10; LDHA block: -6; RGS4 inhibitor: 26%; PI4K2A inh: -4; D3 antag: -51*; pAkt inh: inactive

What do the screens show for `Cc1cc(C)cc(NC(=O)[C@H](NC(=O)[C@@H]2Cc3ccccc3CN2)c2ccccc2)c1`?
D3 ag: -25; LDHA block: 1; RGS4 inhibitor: 17%; PI4K2A inh: 0; D3 antag: -108*; pAkt inh: inactive

How did COc1ccccc1N1CCN(S(=O)(=O)/C=C/c2ccccc2)CC1 do in these assays?
D3 ag: -6; LDHA block: -1; RGS4 inhibitor: -2%; PI4K2A inh: 11; D3 antag: 8; pAkt inh: -126%*

What do the screens show for `O=c1c2ccccc2sn1-c1ccc(Cl)cc1`?
D3 ag: -14; LDHA block: -52*; PI4K2A inh: -9; D3 antag: -17; pAkt inh: inactive

What do the screens show for `COc1ccccc1N1CCN(CCCOc2ccc(F)cc2)CC1`?
D3 ag: -17; LDHA block: -15; RGS4 inhibitor: 19%; PI4K2A inh: 4; D3 antag: -91*; pAkt inh: inactive

What do the screens show for `COC(=O)c1ccc(SCC(=O)NC2CCCC2)c([N+](=O)[O-])c1`?
D3 ag: 1; LDHA block: -3; RGS4 inhibitor: -18%; PI4K2A inh: 0; D3 antag: 17; pAkt inh: inactive

What do the screens show for `Cc1cccc2nc(-c3ccc(O)cc3)c(Nc3ccccc3)n12`?
LDHA block: 3

What do the screens show for `Cc1c(-c2csc(N)n2)cnn1C`?
D3 ag: 42*; LDHA block: 1; RGS4 inhibitor: 1%; PI4K2A inh: 2; D3 antag: 4; pAkt inh: inactive

What do the screens show for `CC1CCN(CCC(=O)Nc2ccc(F)c(F)c2)CC1`?
D3 ag: -20; LDHA block: -4; RGS4 inhibitor: 14%; PI4K2A inh: -1; D3 antag: -51*; pAkt inh: inactive

How did Cc1ccc(Cl)cc1NC(=O)c1nn(C)c2c1CCc1sccc1-2 do in these assays?
LDHA block: 14

What do the screens show for `CN(C)CC/C=C1\c2ccccc2Sc2cc(F)c(Cl)cc21`?
D3 ag: -42; LDHA block: -2; RGS4 inhibitor: -21%; PI4K2A inh: -1; D3 antag: -81*; pAkt inh: inactive

What do the screens show for `O=C(NC1CCCC1)c1cc2c(F)cccc2s1`?
LDHA block: -30*

Results for COc1ccc(N=Cc2nc(-c3ccco3)oc2O)cc1 ?
D3 ag: -21; LDHA block: -1; RGS4 inhibitor: 16%; PI4K2A inh: 7; D3 antag: -52*; pAkt inh: inactive

What do the screens show for `COc1cccc(-c2nc3cc(NC(=O)c4cccc([N+](=O)[O-])c4)ccc3o2)c1`?
LDHA block: 5

Results for C/C(=C\c1ccco1)CN1CCN(Cc2ccc(C)o2)C(CCO)C1 (stereo not drawn) ?
D3 ag: -16; LDHA block: -7; RGS4 inhibitor: 6%; PI4K2A inh: 0; D3 antag: -70*; pAkt inh: inactive

How did CCCCOCCCNC(=O)c1cc(-c2ccncc2)nc2ccccc12 do in these assays?
LDHA block: 10

How did COC(=O)c1ccc2c(=O)[nH]c(CSc3nnc(-c4ccncc4)n3Cc3ccccc3)nc2c1 do in these assays?
LDHA block: 3

Results for Cc1ccc(NC(=O)COC(=O)CNC(=O)C2CCCCC2)cc1S(=O)(=O)N(C)C ?
D3 ag: 0; LDHA block: -19; RGS4 inhibitor: -5%; PI4K2A inh: 0; D3 antag: 10; pAkt inh: inactive

Results for COc1cc(/C=C(/C#N)C(=O)NCCCc2ccccc2)ccc1OCC(=O)O ?
D3 ag: -1; LDHA block: -34*; RGS4 inhibitor: -28%; PI4K2A inh: -9; D3 antag: 126; pAkt inh: inactive

Results for O=C(Nc1nc(N2C(=O)c3ccccc3C2=O)n(-c2ccccc2)n1)c1ccc(F)cc1 ?
D3 ag: 12; LDHA block: 3; RGS4 inhibitor: 11%; PI4K2A inh: -6; D3 antag: -55*; pAkt inh: inactive

How did O=C(CCN1Cc2ccccc2C1)c1ccc2c(c1)OCCO2 do in these assays?
D3 ag: -29; LDHA block: 0; RGS4 inhibitor: -49%; PI4K2A inh: 8; D3 antag: -52*; pAkt inh: inactive

Results for N#Cc1cccc(/C=C2\CSc3ccccc3C2=O)c1 ?
LDHA block: 3

How did CCCn1nnnc1SCC(=O)Nc1nnc(CC)s1 do in these assays?
D3 ag: 3; LDHA block: 2; RGS4 inhibitor: 8%; PI4K2A inh: 9; D3 antag: 17; pAkt inh: -108%*

Results for Cc1cc2c(cc1C)NC(c1c(C)n(C)n(-c3ccccc3)c1=O)C1=C(CC(C)(C)CC1=O)N2 (stereo not drawn) ?
D3 ag: -2; LDHA block: 7; RGS4 inhibitor: -26%; PI4K2A inh: -1; D3 antag: -93*; pAkt inh: inactive

From PubChem
